This is one part of a sample in which hits are shown more often than they occur.
ST2 IL33 inh = inhibitors of human ST2 (IL1RL1) binding to IL-33. Q01638. AlphaLISA ST2-Fc/biotin-IL-33 interaction, 1 h. inhibition, % for hits at 17 µM. 78,000 tested, 2.3% active. AID 1259354; in the data active means inhibition above about 30%
Target sequence (Q01638 whole entry, looked up): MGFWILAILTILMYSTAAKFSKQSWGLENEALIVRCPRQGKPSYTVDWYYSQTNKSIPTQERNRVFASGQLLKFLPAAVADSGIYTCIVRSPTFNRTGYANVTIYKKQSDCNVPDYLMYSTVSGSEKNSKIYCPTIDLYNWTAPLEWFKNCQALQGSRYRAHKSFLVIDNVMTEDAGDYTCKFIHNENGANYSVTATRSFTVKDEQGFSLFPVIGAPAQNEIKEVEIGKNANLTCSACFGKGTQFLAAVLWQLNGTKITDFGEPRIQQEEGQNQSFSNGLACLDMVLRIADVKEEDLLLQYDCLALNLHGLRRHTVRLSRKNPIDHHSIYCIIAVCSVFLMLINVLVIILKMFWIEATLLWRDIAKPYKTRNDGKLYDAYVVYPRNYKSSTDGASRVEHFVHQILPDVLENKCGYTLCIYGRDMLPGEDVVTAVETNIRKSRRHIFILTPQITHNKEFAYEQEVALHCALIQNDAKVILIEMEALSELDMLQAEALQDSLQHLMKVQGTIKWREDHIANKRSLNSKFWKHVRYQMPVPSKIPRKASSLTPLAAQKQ
* hit, by the source's call; i = inactive.

SMILES | ST2 IL33 inh
Cn1c(=O)c2c(nc(NCc3ccco3)n2Cc2c(F)cccc2Cl)n(C)c1=O | i
CN(C)c1nc2c(c(-c3ccccc3CN3CCOCC3)n1)CCCC2 | i
COc1ccc2cc3cc(C(=O)Nc4ccc(F)cc4)sc3nc2c1 | 35%*
O=C(NC(Nc1ccc([N+](=O)[O-])cc1)C(=O)c1ccccc1)c1ccccc1 (stereo unspecified) | i
Cc1ncc2c(c1-c1noc(CCCC(=O)c3ccccc3)n1)CCNC2 | i
COc1ccc(N2CCN(Cc3cccnc3)CC2)cc1 | i
CC(C)NC(=O)C1CC(=O)N(c2ccc(F)c(Cl)c2)C1 (stereo unspecified) | i
O=C(Cn1c2ccccc2c(=O)c2ccccc21)Nc1ccccc1Br | i
COc1cccc(NC(=O)CCC2CCN(C(=O)Cc3nonc3C)CC2)c1 | i
O=C(O)C1CN(S(=O)(=O)N2CCc3ccccc3C2)CCN1 (stereo unspecified) | i
O=C1S/C(=C\c2ccccc2Cl)C(=O)N1c1ccc(O)cc1 | 38%*
COc1ccc2cc3cc(C(=O)Nc4ccc(C)cc4Cl)oc3nc2c1 | i
O=C(CSc1ccccn1)Nc1ccc(Cl)c(Cl)c1 | i
CN1CCN(C(=O)CN2C(=O)S/C(=C/c3ccccc3)C2=O)CC1 | i
Cc1nc2cc(-c3cccc4ccnn34)ccc2s1 | i
COc1ncc(-c2cc(NCCN(C)C)nc3[nH]ccc23)c(OC)n1 | i
CC1=C(C(=O)Nc2ccccc2C)C(c2ccncc2)n2nc(SCc3ccccc3)nc2N1 (stereo unspecified) | 33%*
NC(=O)c1csc(N2CCC(N3CCCC(C(=O)N4CCCC4)C3)CC2)n1 (stereo unspecified) | i
O=C(c1cn2c(n1)CNCC2)N1C[C@@H]2C[C@H](C1)[C@@H]1CCCC(=O)N1C2 | i
COc1cncc(-c2ccc(F)cc2Cl)c1 | i
CN1C(=O)C(N=Cc2ccccc2)N(c2ccccc2)C1=O (stereo unspecified) | i
CCN(CC)S(=O)(=O)N1CCC(C(=O)Nc2cccc(CCc3nc4ccc(C)cc4[nH]3)c2)CC1 | i
CC(C)Cn1nc(-c2ccccc2)c2ccccc2c1=O | i
O=C(c1cnc2ccccn12)N(CC1CCC1)CC1CCCO1 (stereo unspecified) | i
CC1=C(C(=O)Nc2ccccn2)C(c2cccnc2)C2=C(CCCC2=O)N1 (stereo unspecified) | i
SMILES | ST2 IL33 inh
CCOC(=O)c1ccc(-c2ccc(/C=C/c3[nH]c(=O)[nH]c(=O)c3[N+](=O)[O-])o2)cc1 | i
COc1cc(N2CCC(Cn3cc(CO)nn3)CC2)ncn1 | 65%*
CCCCNc1nc2c(c(=O)n(Cc3cccc(Br)c3)c(=O)n2C)n1C | 32%*
CCOC(=O)C1=NN(c2cccc(Cl)c2)C2C(=O)N(c3ccc(Cl)cc3)C(=O)C12 (stereo unspecified) | i
COC(=O)[C@@H]1Cc2ncn(Cc3ccc(OC)cc3)c2CN1Cc1ccc(OC)cc1 | 89%*
Nc1ccc(Oc2ccc(-c3nc(N)nc(N)n3)cc2)cc1 | i
Cc1ccc2c(-c3cc4c(n(CC5CC5)c3=O)CCN(C(=O)c3ccoc3)C4)cccc2n1 | i
O[C@@H]1C[C@@H](c2nc(-c3ccc4c(c3)OCO4)no2)N(C2CCOCC2)C1 | 33%*
O=C1CC(c2cccc([N+](=O)[O-])c2)CC2=C1C(c1ccco1)Nc1ccccc1N2 (stereo unspecified) | i
Cc1ccc2c(C(=O)N3[C@@H]4CC[C@H]3CC(O)C4)cc(C)nc2c1 (stereo partly specified) | i
CCOC(=O)C1C(=O)C=C(c2cccc(OC)c2)CC1c1ccc(OC)c(OC)c1 (stereo unspecified) | i
CCc1nnc(NC(=O)CSc2nc(-c3cccs3)cc(C(F)(F)F)c2C#N)s1 | i
COc1cc(NCCNC(=O)c2ccncc2)ncn1 | i
COc1ccc2cc(S(=O)(=O)N3CCN(C)CC3)ccc2c1 | i
O=C(O)CCCC[C@H]1SC[C@H]2NC(=O)N[C@H]21 | 96%*
CC(=O)C(C)n1c(CN2CCN(Cc3ccccc3)CC2)nc2c1c(=O)[nH]c(=O)n2C (stereo unspecified) | i
O=C(Nc1cc(Cl)ccc1Cl)c1ccc(Br)cc1 | i
NC(=O)c1ccc(NC(=O)C2CC2(c2ccccc2)c2ccccc2)cc1 (stereo unspecified) | i
O=C1N(Cc2cccnc2)C(=O)C2(CCN(Cc3ccccc3Cl)CC2)N1CCc1ccccc1 | i
O=C(CNC(=O)Cn1ccc2ccccc2c1=O)NCCC1=CCCCC1 | i
CCOc1cc(/C=C2/NC(=O)NC2=O)c(Br)cc1O | i
Cc1[nH]ncc1C(=O)N1CCCC(C(=O)c2ccc(-c3ccccc3)cc2)C1 (stereo unspecified) | i
NC(=O)[C@H](Cc1ccc(O)cc1)NC(=O)C1=C[C@@H](NC(=O)c2cnccn2)[C@@H](O)[C@H](O)C1 | 44%*
c1ccc(CN2CC[C@H](c3nnc(Cc4c[nH]c5ccccc45)o3)C2)cc1 | i
O=C(NCC1CCCO1)c1cc2n(n1)C(C(F)(F)F)CC(c1ccc(Cl)c(Cl)c1)N2 (stereo unspecified) | i
COc1ccc(-n2c(=O)c3c4c(sc3n(CC(=O)NC3CCCC3)c2=O)CCC4)c(OC)c1 | i
CC1CCCC(NC(=O)CN2C(=O)/C(=C/c3ccccc3F)Sc3ccccc32)C1C (stereo unspecified) | 32%*

Source: PubChem (Paczesny and Yang Labs, IUPUI and University of Michigan)
